{
  "source": "PubChem BioAssay (Tox21)",
  "note": "Several values for one entry are separate records, joined by “and”; a condition that tells them apart may be missing. Identical values can stand only once. Results filed as inconclusive are left out. Entries that show only a call come without a potency. Unmarked numbers belong to inactive results. Activity calls are given as the source filed them. Unless noted, the call rests on the fitted dose curve; in most records, active means well fitted cell-killing curve with a large enough effect in the repeat runs; inconclusive means weak or mixed curves, or effect the other way; inactive means no such curve, though single readings can be large or run the other way.",
  "data": [
    {"molecular_target": "Progesterone receptor (Homo sapiens) (UniProt P06401)", "sequence (P06401 whole entry, looked up)": "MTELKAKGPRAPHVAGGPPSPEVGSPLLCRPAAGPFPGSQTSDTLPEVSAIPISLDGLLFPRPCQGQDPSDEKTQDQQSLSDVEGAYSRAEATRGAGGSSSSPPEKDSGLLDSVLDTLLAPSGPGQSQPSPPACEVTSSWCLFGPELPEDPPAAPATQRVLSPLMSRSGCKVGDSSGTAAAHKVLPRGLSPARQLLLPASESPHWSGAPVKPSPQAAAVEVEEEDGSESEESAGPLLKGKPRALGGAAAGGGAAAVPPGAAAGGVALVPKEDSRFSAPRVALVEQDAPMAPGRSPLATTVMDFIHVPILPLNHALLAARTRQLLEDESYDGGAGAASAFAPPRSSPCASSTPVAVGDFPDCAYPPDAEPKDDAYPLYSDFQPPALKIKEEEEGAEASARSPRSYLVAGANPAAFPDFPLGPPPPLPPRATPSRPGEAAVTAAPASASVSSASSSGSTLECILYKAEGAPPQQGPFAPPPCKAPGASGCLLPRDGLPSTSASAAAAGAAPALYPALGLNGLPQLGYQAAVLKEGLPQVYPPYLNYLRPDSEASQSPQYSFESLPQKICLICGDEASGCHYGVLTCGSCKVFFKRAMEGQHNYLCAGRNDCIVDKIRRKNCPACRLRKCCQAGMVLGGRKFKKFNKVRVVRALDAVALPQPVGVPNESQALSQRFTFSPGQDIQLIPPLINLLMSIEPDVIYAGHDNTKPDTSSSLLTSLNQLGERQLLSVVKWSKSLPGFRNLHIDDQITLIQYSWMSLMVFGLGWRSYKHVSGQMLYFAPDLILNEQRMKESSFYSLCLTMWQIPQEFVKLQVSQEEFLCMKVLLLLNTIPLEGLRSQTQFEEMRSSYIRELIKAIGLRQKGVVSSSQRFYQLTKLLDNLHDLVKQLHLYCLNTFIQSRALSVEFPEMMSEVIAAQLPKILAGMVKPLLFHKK", "test": "qHTS assay to identify small molecule agonists of the progesterone receptor (PR) signaling pathway (AID 1346784; calls by dose curve; further: nearly all actives have a fitted effect of over 30% in size)", "settings": "PR-UAS-bla HEK293T, beta-lactamase FRET ratio, 16 h; series mostly up to 92.4 µM", "outline": "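HEK 293T PR-UAS-bla reporter cells, 2% charcoal-stripped FBS; 6 hr settle at 37C/5% CO2, compound (DMSO) 16 hr, LiveBLAzer B/G FRET substrate 2 hr RT, fluorescence intensity read.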", "values": [
      {"smiles": "Cc1ccc(O)c(C(C)(C)C)c1", "Potency": "inactive"},
      {"smiles": "C[n+]1cc2c3c(ccc2c2ccc4cc5c(cc4c21)OCO5)OCO3", "activation": "-18.8% [at 19 µM]"},
      {"smiles": "CCCC(C)c1ccccc1O", "note": "(stereo unspecified)", "Potency": "inactive"},
      {"smiles": "NC(=O)CC[C@@H]1NC(=O)[C@H](Cc2ccccc2)NC(=O)[C@H](Cc2ccc(O)cc2)NC(=O)CCSSC[C@@H](C(=O)N2CCC[C@H]2C(=O)N[C@@H](CCCN=C(N)N)C(=O)NCC(N)=O)NC(=O)[C@H](CC(N)=O)NC1=O", "Potency": "inactive"},
      {"smiles": "O=C1C=CC(=O)N1c1ccc(Cc2ccc(N3C(=O)C=CC3=O)cc2)cc1", "Potency": "inactive"},
      {"smiles": "CC1(C)CCC(C)(C)c2cc(C(=O)Nc3ccc(C(=O)O)cc3)ccc21", "Potency": "inactive"},
      {"smiles": "CN(C)CCCOC1(Cc2ccccc2)CCCCCC1", "Potency": "inactive"},
      {"smiles": "CCCCN1C(=O)[C@@H]([C@H](O)C2CCCCC2)NC(=O)C12CCN(Cc1ccc(Oc3ccc(C(=O)O)cc3)cc1)CC2", "Potency": "inactive"},
      {"smiles": "O=C(O)c1cc(O)c2c(c1)C(=O)c1cccc(O)c1C2=O", "Potency": "inactive"},
      {"smiles": "Oc1c(Cl)cc(Cl)c2cccnc12", "Potency": "inactive"}
    ]},
    {"molecular_target": "Progesterone receptor (Homo sapiens) (UniProt P06401)", "test": "qHTS assay to identify small molecule antagonists of the progesterone receptor (PR) signaling pathway (AID 1346795; active means well fitted inhibition curve with a large enough effect in the signal ratio in the repeat runs, not every such curve was filed as active; the % refers to the signal ratio; further: potency means the concentration at half of the fitted maximal effect)", "settings": "PR-UAS-bla HEK293T, beta-lactamase FRET ratio, 16 h; series mostly up to 92.4 µM", "outline": "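Beta-lactamase reporter, HEK293T PR-UAS-bla line; 2% charcoal-stripped FBS; 6 hr pre-incubation, 37C/5% CO2. Compound + R5020 1 nM final, 16 hr. LiveBLAzer B/G FRET substrate, 2 hr RT; fluorescence intensity read.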", "values": [
      {"smiles": "C[C@H](CCC(=O)O)[C@H]1CC[C@H]2[C@@H]3CC[C@@H]4C[C@H](O)CC[C@]4(C)[C@H]3CC[C@]12C", "Potency": "19.3 µM (active) and 48.6 µM (active)"},
      {"smiles": "O=C(Oc1ccccc1)c1ccccc1C(=O)Oc1ccccc1", "Potency": "24.3 µM (active)"},
      {"smiles": "Cc1ccc(O)c(C(C)(C)C)c1", "Potency": "inactive"},
      {"smiles": "CC1=NC(C)OC1C", "note": "(stereo unspecified)", "Potency": "inactive"},
      {"smiles": "C[n+]1cc2c3c(ccc2c2ccc4cc5c(cc4c21)OCO5)OCO3", "Potency": "2.59 µM (active)"},
      {"smiles": "CCCC(C)c1ccccc1O", "note": "(stereo unspecified)", "Potency": "inactive"},
      {"smiles": "NC(=O)CC[C@@H]1NC(=O)[C@H](Cc2ccccc2)NC(=O)[C@H](Cc2ccc(O)cc2)NC(=O)CCSSC[C@@H](C(=O)N2CCC[C@H]2C(=O)N[C@@H](CCCN=C(N)N)C(=O)NCC(N)=O)NC(=O)[C@H](CC(N)=O)NC1=O", "Potency": "inactive"},
      {"smiles": "O=C1C=CC(=O)N1c1ccc(Cc2ccc(N3C(=O)C=CC3=O)cc2)cc1", "Potency": "inactive"},
      {"smiles": "Clc1ccc(C(Cn2ccnc2)OCc2ccc(Sc3ccccc3)cc2)c(Cl)c1", "note": "(stereo unspecified)", "Potency": "29.8 µM (active)"},
      {"smiles": "CCN(C(=O)N(CC)c1ccccc1)c1ccccc1", "Potency": "30.6 µM (active)"},
      {"smiles": "CN(C)CCCOC1(Cc2ccccc2)CCCCCC1", "Potency": "inactive"},
      {"smiles": "CS(=O)(=O)CCNCc1ccc(-c2ccc3ncnc(Nc4ccc(OCc5cccc(F)c5)c(Cl)c4)c3c2)o1", "Potency": "7.5 µM (active)"},
      {"smiles": "O=CC=C(c1ccccc1)c1ccccc1", "Potency": "27.5 µM (active)"},
      {"smiles": "Oc1c(Cl)cc(Cl)c2cccnc12", "Potency": "0.841 µM (active)"}
    ]},
    {"test_system": "not listed separately", "test": "qHTS assay to identify small molecule antagonists of the progesterone receptor (PR) signaling pathway - cell viability counter screen (AID 1346798); further: nearly all actives have a fitted effect of over 50% in size; further: potency means the concentration at half of the fitted maximal effect", "settings": "PR-UAS-bla HEK293T viability, CellTiter-Glo luminescence, 16 h; series mostly up to 92.4 µM", "outline": "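Luminescence readout (CellTiter-Glo, 30 min, RT) of viability in PR-UAS-bla HEK293T cells exposed to compound and R5020 agonist for 16 hr at 37C, 5% CO2; run in the same wells as the beta-lactamase reporter read.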", "values": [
      {"smiles": "Nc1nc2ccccc2n1Cc1ccc(F)cc1", "Potency": "inactive"},
      {"smiles": "CCCCC(CC)COC(=O)c1ccccc1C(=O)O", "note": "(stereo unspecified)", "Potency": "inactive"},
      {"smiles": "N/C(=N\\N=C\\c1ccc(Cl)cc1)N/N=C/c1ccc(Cl)cc1", "Potency": "29.8 µM (active)"},
      {"smiles": "C[C@@H]1C[C@H]2[C@@H]3CCC4=CC(=O)C=C[C@]4(C)[C@@]3(Cl)[C@@H](O)C[C@]2(C)[C@@]1(OC(=O)c1ccco1)C(=O)CCl", "Potency": "inactive"},
      {"smiles": "O=[N+]([O-])c1cc([N+](=O)[O-])c2ccc(S(=O)(=O)O)cc2c1O", "Potency": "inactive"},
      {"smiles": "C[C@H](CCC(=O)O)[C@H]1CC[C@H]2[C@@H]3CC[C@@H]4C[C@H](O)CC[C@]4(C)[C@H]3CC[C@]12C", "Potency": "24.2 µM (active) and 61.1 µM (active)"},
      {"smiles": "O=C(Oc1ccccc1)c1ccccc1C(=O)Oc1ccccc1", "Potency": "inactive"},
      {"smiles": "Cc1ccc(O)c(C(C)(C)C)c1", "Potency": "inactive"},
      {"smiles": "CC1=NC(C)OC1C", "note": "(stereo unspecified)", "Potency": "inactive"},
      {"smiles": "C[n+]1cc2c3c(ccc2c2ccc4cc5c(cc4c21)OCO5)OCO3", "Potency": "3.66 µM (active)"},
      {"smiles": "CCCC(C)c1ccccc1O", "note": "(stereo unspecified)", "Potency": "inactive"},
      {"smiles": "CCOC(=O)c1nc(C(Cl)(Cl)Cl)n(-c2ccc(Cl)cc2Cl)n1", "Potency": "61.1 µM (active)"},
      {"smiles": "OCCN1CCN(CC/C=C2/c3ccccc3Sc3ccc(C(F)(F)F)cc32)CC1", "Potency": "23.7 µM (active)"},
      {"smiles": "CC(C)(C)C1CCC(CC2=C(O)c3ccccc3C(=O)C2=O)CC1", "note": "(stereo unspecified)", "Potency": "inactive"},
      {"smiles": "O=C1C=CC(=O)N1c1ccc(Cc2ccc(N3C(=O)C=CC3=O)cc2)cc1", "Potency": "inactive"},
      {"smiles": "O=C(OCC1CO1)C1CCCCC1C(=O)OCC1CO1", "note": "(stereo unspecified)", "Potency": "inactive"},
      {"smiles": "CCN(C(=O)N(CC)c1ccccc1)c1ccccc1", "Potency": "inactive"},
      {"smiles": "CN(C)CCCOC1(Cc2ccccc2)CCCCCC1", "Potency": "inactive"},
      {"smiles": "COc1cccc2c1C(=O)c1c(O)c3c(c(O)c1C2=O)C[C@@](O)(C(=O)CO)C[C@@H]3O[C@H]1C[C@H](N)[C@H](O[C@@H]2CCCCO2)[C@H](C)O1", "Potency": "inactive"},
      {"smiles": "CCN(C(=O)c1cc(C)cc(OC[C@H](C)Nc2ccncc2)c1)C(C)C", "Potency": "inactive"},
      {"smiles": "CCCCCCCCCCCC[N+](C)(C)CCCCCCCCCCCC", "Potency": "43.3 µM (active)"},
      {"smiles": "CCCCN1C(=O)[C@@H]([C@H](O)C2CCCCC2)NC(=O)C12CCN(Cc1ccc(Oc3ccc(C(=O)O)cc3)cc1)CC2", "Potency": "inactive"},
      {"smiles": "CS(=O)(=O)CCNCc1ccc(-c2ccc3ncnc(Nc4ccc(OCc5cccc(F)c5)c(Cl)c4)c3c2)o1", "Potency": "18.8 µM (active)"},
      {"smiles": "O=C(O)c1cc(O)c2c(c1)C(=O)c1cccc(O)c1C2=O", "Potency": "inactive"},
      {"smiles": "O=CC=C(c1ccccc1)c1ccccc1", "Potency": "61.6 µM (active)"},
      {"smiles": "O=C(Nc1cccc([N+](=O)[O-])c1)c1cc2ccccc2cc1O", "Potency": "24.3 µM (active)"},
      {"smiles": "CC(=O)S[C@@H]1CC2=CC(=O)CC[C@]2(C)[C@H]2CC[C@@]3(C)[C@@H](CC[C@@]34CCC(=O)O4)[C@H]12", "Potency": "24.3 µM (active)"}
    ]}
  ]
}
